Screens: PubChem BioAssay, National Center for Advancing Translational Sciences (NCATS)
Pol beta inh: inhibitors of human DNA polymerase beta | Pol beta primer extension/strand displacement, fluorescence kinetic | 1.3% of 340,000 active | P06746 | AID 485314 | Potency, µM (doses to about 114 µM), for inactives: at the top dose activity change, negative = inhibition, actives largely listed as inhibitors; note: % is set by controls: 0 for no effect and ±100 for the full control effect
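Preincubation: enzyme (10 nM) with compound, 15 min, RT. Reaction: substrate added to 50 nM final. Reads: 0 and 10 min. Analysis: normalized, Hill fit.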
Pol kappa inh: inhibitors of human DNA polymerase kappa; purified Pol kappa, fluorescent DNA synthesis assay, 10 min; AID 588579; Q9UBT6; Potency, µM (titrated, usually from 107 µM), for inactives: at the top dose activity, negative = inhibition, usual class: inhibitors; 0.53% of 400,000 active; note: % is set by controls: 0 for no effect and ±100 for the full control effect
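Readout: fluorescence, taken kinetically at 0 and 10 min. Conditions: 10 nM Pol kappa, 15 min RT compound preincubation, 50 nM substrate final. Controls: enzyme-free buffer wells.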
Pol iota inh: DNA polymerase iota (human) inhibition; AID 588590; Q9UNA4; 1% of 390,000 active; Potency, µM (titrated, usually from 115 µM), for inactives: at the highest dose activity, negative = inhibition, most hits filed as inhibitors; Pol iota fluorescent replication assay, 10 min
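Pol iota at 10 nM preincubated 15 min with compounds at room temperature; reaction started with fluorescent substrate, 50 nM final. Fluorescence read kinetically at 0 and 10 min; buffer-only wells as negative control.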
POLH inh: DNA polymerase eta (human) inhibition; recombinant Pol eta, fluorescent DNA replication assay; 1.2% of 390,000 active; Q9Y253; Potency, µM (titrated, usually from 114 µM), without a hit: at the highest dose activity change, negative = inhibition, most hits filed as inhibitors; AID 588591; note: % is set by controls: 0 for no effect and ±100 for the full control effect
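Fluorescent replication assay: 50 nM final substrate added after a 15 min room-temperature compound preincubation with 10 nM enzyme. Signal taken at 0 min and again at 10 min.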
WRN inhibitor: blocks human WRN helicase; WRN helicase unwinding, fluorescent forked duplex, kinetic; Q14191; AID 651768; 0.46% of 360,000 active; Potency, µM (highest dose often 114 µM), for the others: at the top dose activity change, negative = inhibition, actives largely listed as inhibitors; note: % is set by controls: 0 for no effect and ±100 for the full control effect; nearly all actives have a fitted effect of over 55% in size
Target sequence (Q14191 whole entry, looked up): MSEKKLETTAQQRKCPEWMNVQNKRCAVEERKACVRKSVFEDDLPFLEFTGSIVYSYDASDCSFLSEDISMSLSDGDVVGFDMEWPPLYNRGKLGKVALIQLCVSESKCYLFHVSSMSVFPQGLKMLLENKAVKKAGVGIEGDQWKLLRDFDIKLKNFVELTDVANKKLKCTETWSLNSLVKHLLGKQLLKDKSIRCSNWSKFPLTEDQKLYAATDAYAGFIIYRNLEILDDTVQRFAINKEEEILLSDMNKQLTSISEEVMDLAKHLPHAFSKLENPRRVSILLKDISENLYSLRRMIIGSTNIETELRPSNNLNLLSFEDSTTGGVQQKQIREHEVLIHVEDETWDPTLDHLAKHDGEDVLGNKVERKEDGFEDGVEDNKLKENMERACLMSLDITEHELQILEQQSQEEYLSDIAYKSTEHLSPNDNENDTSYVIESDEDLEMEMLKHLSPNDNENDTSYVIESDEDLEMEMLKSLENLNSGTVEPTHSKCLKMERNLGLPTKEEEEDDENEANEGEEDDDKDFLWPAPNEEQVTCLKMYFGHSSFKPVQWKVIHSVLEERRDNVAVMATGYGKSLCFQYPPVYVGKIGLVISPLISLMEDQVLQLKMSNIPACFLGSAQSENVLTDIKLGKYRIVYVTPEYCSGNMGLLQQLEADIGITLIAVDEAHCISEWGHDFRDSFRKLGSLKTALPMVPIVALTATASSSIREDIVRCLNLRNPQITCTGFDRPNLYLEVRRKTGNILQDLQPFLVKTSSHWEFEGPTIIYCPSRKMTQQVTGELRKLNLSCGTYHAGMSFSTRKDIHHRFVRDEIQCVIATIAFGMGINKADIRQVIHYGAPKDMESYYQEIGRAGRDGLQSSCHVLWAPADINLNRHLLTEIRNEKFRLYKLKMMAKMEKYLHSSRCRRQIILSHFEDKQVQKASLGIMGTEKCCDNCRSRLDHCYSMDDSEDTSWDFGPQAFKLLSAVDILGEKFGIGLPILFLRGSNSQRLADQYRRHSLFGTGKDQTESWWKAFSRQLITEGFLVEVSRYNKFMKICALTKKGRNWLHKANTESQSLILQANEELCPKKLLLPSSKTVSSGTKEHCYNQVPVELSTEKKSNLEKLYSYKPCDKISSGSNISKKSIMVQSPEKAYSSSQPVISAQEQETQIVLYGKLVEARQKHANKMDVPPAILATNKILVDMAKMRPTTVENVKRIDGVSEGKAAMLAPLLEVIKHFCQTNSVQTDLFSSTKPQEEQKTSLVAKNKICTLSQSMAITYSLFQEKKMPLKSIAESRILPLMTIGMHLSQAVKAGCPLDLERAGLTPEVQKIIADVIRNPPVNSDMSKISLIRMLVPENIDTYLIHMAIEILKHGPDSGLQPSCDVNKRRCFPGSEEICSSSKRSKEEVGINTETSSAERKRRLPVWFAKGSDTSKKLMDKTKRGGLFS
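Enzyme (20 nM final) and test compound sit together 15 min at room temperature before substrate addition. Substrate is a single-forked duplex oligonucleotide (100 nM) labelled with fluorophore and quencher, with 2 mM ATP; helicase unwinding raises red fluorescence, read kinetically.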
The depositor's hits bear a star; u = inconclusive; x = not tested or not shown; ! = not confirmed by another sample; [ ] = another dose, or the depositor's remark. A selection: hits, their analogues and other compounds. The true share with any hit is near 2.3%. Calls come from the whole dose curve; as a rule, active = well fitted curve in the direction sought with a large enough effect; inconclusive = small, poorly fitted or top-dose-only effect, or another doubt; inactive = no such curve, though single readings can be large; an effect the other way counts as inactive or inconclusive. Potency is the fitted concentration of half-maximal effect.

SMILES	Pol beta inh	Pol kappa inh	Pol iota inh	POLH inh	WRN inhibitor
Cc1c2c(c(O)c3c(O)cccc13)C(=O)O[C@H]2C1C(N(C)C)C(O)=C(C(N)=O)C(=O)[C@H]1O (stereo partly specified)	x	0.474µM*	x	x	x
C=C1C=C(C(F)F)n2ncc(C(=O)Nc3ccc(N(CC)CC)cc3)c2N1	x	-23.4%	8.4%	x	x
CCCn1c(/C=C/c2ccco2)nc2ccccc21	22.4µM*	-35.5%	44.7µM*	12.6µM*	-15.4%[57.1 µM]
O=C(NCCCc1nc2ccccc2n1CCOc1ccccc1)C1CCCCC1	x	-9.9%	-0.8%	x	x
O=C1C=CC2=C3c4cc(O)c(O)cc4C[C@]3(O)COC2=C1	x	7.08µM*	x	x	x
O=C(Oc1cc(=O)oc2ccccc12)c1ccccc1	13.3%	-2.9%	-6.3%	-22.1%	8.2%
Cc1nn(-c2ccccc2)c(NC(=O)NS(=O)(=O)c2ccc(Cl)cc2)c1C#N	x	16.2%[60.1 µM]	x	x	x
CC1c2cccc(O)c2C(O)=C2C(=O)[C@]3(O)C(O)=C(C(N)=O)C(=O)C(N(C)C)C3C(O)C21 (stereo partly specified)	x	-8.0%[60.1 µM]	x	x	x
CCCCC1=CC2=C(c3ccco3)C(=O)C(C)(OC(=O)c3ccc(OC)cc3)C(=O)C2=CN1Cc1ccccc1 (stereo unspecified)	44.7µM*	-3.0%	u	50.1µM*	-8.1%
Cc1ccc(C)c(NC(=O)CN2C(=O)CCc3ccccc32)c1	22.4µM*	u	79.4µM*	-6.3%	x
COc1ccc(-c2csc(NC3OC(=O)c4c3ccc(OC)c4OC)n2)cc1OC (stereo unspecified)	-0.1%	-5.0%	5.9%	-14.9%	-12.4%
O=C(N/N=C\c1c(O)ccc2ccccc12)c1ccc(O)cc1	-2.6%	-21.4%	25.6%	-8.7%	-18.3%
Oc1ccc(/C=N/Nc2cc(N3CCCC3)nc(N3CCCC3)n2)cc1	31.7%	-6.4%	3.55µM*	-6.2%	-5.9%[11.6 µM]
CN1CCN(C(=O)Nc2cccc(Cl)c2)c2cccnc21	1.6%	-4.5%	32.4%	-4.9%	x
CCOc1ccccc1CNC(=O)c1ccc(N2Cc3ccccc3Oc3ncccc32)s1	-16.0%	-7.5%	3.6%	-13.7%	x
Cc1ccc(/C=c2/sc3n(c2=O)CCCN=3)o1	u	-14.3%	-7.3%	-12.6%	2.2%
COc1cccc(N2CC(C(=O)Nc3nnc(SCCC4OCCO4)s3)CC2=O)c1 (stereo unspecified)	-10.3%	-19.0%	u	44.7µM*	7.1%[11.6 µM]
CC(=O)C1=C(O)C(=O)N(c2ccccn2)C1c1ccccc1[N+](=O)[O-] (stereo unspecified)	1.7%	7.6%	11.4%	-2.8%	70.8µM*
CCOC(=O)c1ccc(NC(=O)COc2ccc(-n3cnnn3)cc2)cc1	31.6µM*	-15.7%	u	u	-21.4%
CCCN1CNc2c(c(=O)[nH]c(=S)n2CCc2cccc(OC)c2)C1	x	-12.6%	25.3%	x	x
Cc1ccc(S(=O)(=O)N2CCN(c3ccnc(-c4cccs4)n3)CC2)cc1	x	-10.3%	5.9%	x	x
CN(CCO)c1nc(N)c2c(N)nc3c(c2c1C#N)CC(=O)N3C1CCCC1	24.8%	x	x	x	x
CCn1cc(C(=O)NN)c(=O)c2cc(F)c(N3CCOCC3)cc21	45.5%	-15.6%	u	u	89.1µM*
C#C[C@]1(O)CC[C@H]2[C@H]3CCc4cc(O)ccc4[C@@H]3CC[C@@]21C	x	4.3%[60.1 µM]	x	x	x
Cc1cccn2c(=O)c3cc(C(=O)NCCC4=CCCCC4)n(C)c3nc12	-1.2%	-3.5%	28.5%	-0.8%	-3.2%
SMILES	Pol beta inh	Pol kappa inh	Pol iota inh	POLH inh	WRN inhibitor
COc1ccc(/C=N/NC(=O)c2ccc(NC(C)=O)cc2)cc1COc1ccc(F)cc1F	35.5µM*	-55.0%	35.5µM*	u	-8.9%[11.6 µM]
O=C(O)C1CC=CCC1C(=O)Nc1cccc(F)c1 (stereo unspecified)	28.2µM*	-13.6%	-5.8%	-6.4%	-18.0%
N#Cc1ccsc1NC(=O)COc1ccc(-c2nnco2)cc1	u	-40.5%	u	20µM*	u
CN(Cc1ccco1)c1ccnc(-c2cccnc2)n1	x	25.1µM*	x	x	x
O=C(Nc1nc(-c2ccco2)c(-c2ccco2)s1)C1CCC1	u	u	u	25.1µM*	u
Cc1c(C)c2ccc(OCC(=O)NC(Cc3c[nH]c4ccc(O)cc34)C(=O)O)c(C)c2oc1=O (stereo unspecified)	-23.0%	-16.7%	-22.0%	u	-10.1%
Cc1ccc(C)c(N2CCN(C(=O)C3CCN(c4nc(-c5ccc(C(C)C)cc5)no4)CC3)CC2)c1	26.9%	-9.5%[60.1 µM]	-2.2%	-14.4%	x
CC(C(=O)c1ccccc1)[n+]1cccc(Cl)c1 (stereo unspecified)	x	-8.1%	8.4%	x	x
COc1cc(/C=C/CO)ccc1O[C@@H]1O[C@H](CO)[C@@H](O)[C@H](O)[C@H]1O	x	23.4%	27.9%	-3.4%	5.9%
Cc1cc(NC(=O)C(C)Sc2nnc(NCc3ccco3)s2)no1 (stereo unspecified)	x	-14.5%	39.8µM*	u	-11.3%
